# Bioassay records deposited in PubChem by National Center for Advancing Translational Sciences (NCATS).
# HT1080 IDH1KD tx – toxicity to HT-1080 IDH1 knockdown cells (counter line); Potency, µM (series often up to 46.1 µM), actives largely listed as cytotoxic; HT-1080 IDH1 knockdown viability, ATP luminescence, 48 h; AID 686971; actives 2% (n = 360,000)
#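 HT-1080-IDH1KD cells (IDH1 knocked down), 750/well in RPMI with 5% FBS, treated with compound 48 h at 37 degrees C. Viability by CellTiter-Glo luminescence, normalised to DMSO and no-cell wells; concentration-response curves classed.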
# HT1080-NT tox – kills 2HG-producing HT-1080-NT fibrosarcoma cells | HT-1080-NT fibrosarcoma viability, CellTiter-Glo ATP luminescence, 48 h | Potency, µM (top dose mostly 46.1 µM), hits mostly cytotoxic | actives 1.6% (n = 360,000) | AID 686970;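 also: NT is the 2HG producing partner of a matched IDH1 knockdown line; nearly all actives have a fitted effect of over 55% in size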
#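 Viability by CellTiter-Glo luminescence after 48 h compound exposure at 37C of HT-1080-NT cells (750/well, RPMI, 5% FBS). % activity scaled between DMSO wells and medium-only wells, then curve-fitted and categorized by curve class.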
# TDP1 cell CPT – DT40-hTDP1 cell growth loss with CPT | chicken DT40 Tdp1-/-;hTDP1 cells + 20 nM CPT, ATP luminescence, 48 h | Potency, µM (highest dose often 46.2 µM), usual class: inhibitors | actives 12% (n = 420,000) | AID 686979; also: nearly all actives have a fitted effect of over 55% in size
#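 Chicken DT40 Tdp1-/- cells complemented with human TDP1, 400 cells/well, exposed to compounds plus 20 nM camptothecin for at least 48 h at 37 C; viability read as ATP content by CellTiter-Glo luminescence.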
# KB-V1 cytotox – KB-V1 MDR subline cytotoxicity | Potency, µM (series often up to 46.1 µM), usual class: cytotoxic | KB-V1 MDR cells viability, CellTiter-Glo, 72 h | actives 3.4% (n = 400,000) | AID 1347076; also: nearly all actives have a fitted effect of over 60% in size
#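 Potencies derive from concentration-effect curves fitted to normalized luminescence (CellTiter-Glo) of KB-V1 cells treated for 72 h at 37 degrees C in phenol-red-free DMEM containing 10% FBS.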
# KB-3-1 tox – kills parental KB-3-1 adenocarcinoma cells; AID 1347075; KB-3-1 viability, CellTiter-Glo ATP luminescence, 72 h; actives 1.4% (n = 400,000); Potency, µM (titrated, usually from 46.1 µM), usual class: cytotoxic; also: nearly all actives have a fitted effect of over 60% in size
#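 Here the drug-naive KB-3-1 line serves as comparator for MDR sub-line selectivity; cells received compound titrations, 72 h at 37 °C, then CellTiter-Glo readout.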
# TDP1 cell noCPT – qHTS for Inhibitors of human tyrosyl-DNA phosphodiesterase 1 (TDP1): qHTS in cells in absence of CPT; DT40 Tdp1-/- hTDP1 cells, no CPT, ATP luminescence, 48 h; Potency, µM (top dose mostly 46.2 µM), usual class: inhibitors; actives 15% (n = 420,000); also: nearly all actives have a fitted effect of over 55% in size
#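 Chicken DT40 Tdp1-/- cells stably complemented with human TDP1 were seeded at 400 cells/well with DMSO in place of 20 nM camptothecin. After compound pinning, cells grew at least 48 hr at 37 °C; viability read by CellTiter-Glo luminescence.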
# Hits are given with their value; n = inactive; u = inconclusive; x = no result shown; [ ] = remark or other dose. An excerpt weighted towards active compounds, which were near 19% of everything screened. Calls follow the shape of the dose curve; as a rule, active = well fitted curve in the direction sought with a large enough effect; inconclusive = small, poorly fitted or top-dose-only effect, or another doubt; inactive = no such curve, though single readings can be large; an effect the other way counts as inactive or inconclusive.
SMILES,HT1080 IDH1KD tx,HT1080-NT tox,TDP1 cell CPT,KB-V1 cytotox,KB-3-1 tox,TDP1 cell noCPT
CC1CC2(C)Oc3ccccc3CC2C(C)C1CNCCCN(C)C (stereo not given),6.51µM,5.8µM,4.11µM,18.4µM,14.6µM,1.16µM
Cc1cc(C)n(-c2nc(NCCCN(C)C)c3c4c(sc3n2)COC(C)(C)C4)n1,n,n,n,n,n,u
COC(=O)c1cccc(Nc2c3c(nc4ccccc24)CCC3)c1,16µM,21µM,7.3µM,18µM,21µM,10µM
O=C(CSc1nc2ccccc2nc1N1CCCCC1)Nc1ccc(F)cc1,n,n,n,u,n,u
Cc1nc2sccn2c(=O)c1S(=O)(=O)N1CCN(c2cccc(Cl)c2)CC1,n,n,n,n,n,n
COc1cccc(NC(=O)N(C)C[C@@H]2Oc3cc(Br)ccc3S(=O)(=O)N([C@@H](C)CO)C[C@H]2C)c1,n,n,n,u,n,n
CC(C)Cn1c(SCC(=O)O)nnc1-c1cccc(S(=O)(=O)N2CCOCC2)c1,n,n,n,u,n,n
CCCNC(=O)c1cc(C2CCCCN2C(=O)c2ccc(C#N)cc2)on1 (stereo not given),n,n,n,n,n,n
Cc1ccc(NC(=O)C(c2ccc(Cl)cc2)N2CCCCC2)cc1 (stereo not given),n,n,15µM,n,u,13µM
O=C(N/N=C/c1cccnc1)C(O)c1ccccc1 (stereo not given),n,n,n,n,n,n
COc1cc(C=O)ccc1OCCCOc1ccc([N+](=O)[O-])cc1,n,n,u,n,n,u
COc1cccc(CNc2nc3cc(-c4ccccc4CO)sc3c(=O)n2C)c1,u,29µM,18µM,n,u,u
N#Cc1c(Nc2cccc(F)c2)sc(C(=O)c2ccc(Cl)cc2)c1N,x,x,x,n,n,x
Cc1nn(C(C)C(=O)NCCCN2CCCCCC2)c(=O)c2cc3sccc3n12 (stereo not given),n,n,u,n,n,n
CC(C)Oc1cccc(C(=O)C2CCCN(Cc3cccn3-c3ccccn3)C2)c1 (stereo not given),21µM,23µM,u,u,u,u
CCCCCCCn1c(=N)n(CC(=O)c2ccco2)c2ccccc21,u,u,21µM,u,u,u
CNC(=S)N(Cc1ccc(OC)cc1)C1CC(=O)N(c2ccc(Cl)cc2)C1=O (stereo not given),n,n,16.4µM,n,u,18.4µM
O=C(Nc1ccc2ccccc2c1)Nc1nnc(C2CCCCC2)s1,x,x,x,u,n,x
Cc1ccc(-n2cc(CNCC3CC(=O)N(C4CC4)C3)c(-c3cccc(C)c3)n2)cc1 (stereo not given),n,n,12µM,u,u,15µM
Cc1c(C(=O)Nc2cccc(Cl)c2)oc2ccc(S(=O)(=O)N3CCC4(CC3)OCCO4)cc12,n,n,9.2µM,4.1µM,u,18µM
N#CCCCC1(CCCC#N)OCCO1,n,n,n,n,n,n
CCOC(=O)c1ccccc1NC(=O)c1c(C)oc2ncnc(N3CCOCC3)c12,x,x,u,x,x,21µM
Cc1ccc(-c2csc(NC(=O)CSc3nc(C)cs3)n2)cc1,n,n,u,n,n,16.4µM
Cc1ccccc1C(=O)N/N=C/c1ccc(Sc2ccccn2)o1,n,n,n,21µM,n,n
CN(Cc1cnn(-c2ccccc2)c1)C(=O)c1cccc(S(=O)(=O)N(C)c2ccccc2)c1,n,n,18µM,u,n,16µM
SMILES,HT1080 IDH1KD tx,HT1080-NT tox,TDP1 cell CPT,KB-V1 cytotox,KB-3-1 tox,TDP1 cell noCPT
CC(=O)NC(C)c1nc2ccccc2n1Cc1ccccc1Cl (stereo not given),x,x,u,n,n,u
CCC(=O)c1c[nH]c(C(=O)NCCCn2ccnc2)c1,n,n,n,n,n,n
C=C(C)COc1ccc(-c2[nH]ncc2Oc2ccccc2OC)c(O)c1,n[9.24 µM],u,u,n,n,u
O=C(CCCSc1nc2ccccc2c(=O)[nH]1)c1ccccc1,n,u,u,n,n,15µM
O=C(Nc1ccc2c(c1)CCCN2C(=O)c1ccccc1)c1ccccc1,u,u,u,n,u,15µM
COc1cc(OC)c(NC(=O)Cn2cccc2)cc1Cl,n,n,n,u,n,n
Cc1ccc(C(=O)CC(=O)c2cc(Cl)ccc2O)cc1,u,u,6.5µM,n,n,4.6µM
CCCNC(=O)c1cc(S(=O)(=O)N2CCc3ccccc32)ccc1F,u,n,5.2µM,u,n,15µM
CCn1cc(/C=C(\NC(=O)c2ccc(C)cc2)C(=O)NCCCn2ccnc2)c2ccccc21,x,x,u,u,n,21µM
O=C(O)c1ccccc1/C=N/Nc1ccc(S(=O)(=O)N2CCCC2)cc1[N+](=O)[O-],u,13µM,n,u,u,n
O=C(O)c1ccc(/C=C2\COc3ccccc3C2=O)cc1,u,u,u,n,n,18.4µM
CCOC(=O)[C@]12Cc3c(cc(OC)c(OC)c3OC)[C@H]1N(CCC(=O)OC)C(=O)c1cc(OC)ccc12,u,u,u,u,u,16µM
COc1ccc(/C=C/C(=O)NC(C)C)cc1Br,n,n,n,n,n,n
Cc1ccc(S(=O)(=O)c2c(N)n(CCC(C)C)c3nc4ccccc4nc23)cc1,u,u,u,13µM,u,u
O=C(NCCN1CCC(n2c(=O)[nH]c3ccccc32)CC1)c1ccc(F)cc1,n,n,u,n,u,u
CCC(C(=O)OCC(=O)C1(O)CCC2C3CCC4=CC(=O)CCC4(C)C3C(O)CC21C)C(C)C (stereo not given),n,n,9.2µM,u,u,16µM
COc1ccc(OC)c(NC(=O)COC(=O)CCc2nc3ccccc3c(=O)[nH]2)c1,n,n,n,u,n,n
Cc1nc2ccccc2c(=O)n1NCc1cc(Br)cs1,n,n,u,n,n,15µM
Cc1cccc(-c2cc3nc(C)cc(NCCCN(C)C)n3n2)c1,u,u,u,n,n,u
O=C(NC1CC2CCCC(C1)N2CC(=O)N1CCCc2ccccc21)C1CCCCC1 (stereo not given),n,n,n,n,n,n
O=C1c2cc3c(cc2CCC1c1ccc2c(c1)OCO2)OCO3 (stereo not given),n,n,n,n,n,u
